# Reference: PubChem BioAssay (NCI)
# Several values for one entry are separate records, joined by “and”; a condition that tells them apart may be missing. Identical values can stand only once. Compounds without any hit were thinned out: in the full panel of roughly 79,000, 15% have a hit. Unmarked numbers belong to inactive results. Activity calls are given as the source filed them. Cut-off read from the data, not from the text of the source: active = growth inhibition above about 70%; inactive = the rest.
# How the values were obtained:
# [1] = NCI Yeast Anticancer Drug Screen. Data for the rad52 strain (AID 147);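 note: 0% = growth of vehicle-treated control cultures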; conditions: S. cerevisiae rad52 mutant growth inhibition, active compounds read high
# How it was run: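 The repair-mutant yeast strain was incubated with compounds, then growth was read and inhibition derived relative to vehicle.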
# [2] = NCI Yeast Anticancer Drug Screen. Data for the wt1 strain (AID 149);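 note: 0% = growth of vehicle-treated wt1 cultures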; conditions: S. cerevisiae wt1 strain (SPY 50644) growth inhibition, active compounds read high
# How it was run: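 Each compound is tested on wt1 yeast and the loss of growth versus vehicle gives the inhibition value.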
# [3] = NCI Yeast Anticancer Drug Screen. Data for the rad50EPP+ strain (AID 151);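 note: 0% = growth of vehicle-treated control cultures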; conditions: S. cerevisiae rad50 mutant strain, active compounds read high
# How it was run: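 Vehicle-normalised growth inhibition; rad50EPP+ yeast strain, altered in DNA damage repair, compound-treated.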
# [4] = NCI Yeast Anticancer Drug Screen. Data for the rad50 strain (AID 155);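 note: 0% = growth of vehicle-only cultures of the same strain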; conditions: S. cerevisiae rad50 strain growth inhibition, active compounds read high
# How it was run: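 Vehicle-treated cultures provide the reference for the growth inhibition reported for compound-exposed, repair-deficient yeast.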
# [5] = NCI Yeast Anticancer Drug Screen. Data for the mec2-1 strain (AID 157); conditions: S. cerevisiae mec2-1 strain, active compounds read high
# How it was run: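 Mutant yeast (mec2-1) grown with compound; growth inhibition relative to vehicle control reported.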
# [6] = NCI Yeast Anticancer Drug Screen. Data for the rad14 strain (AID 159);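 note: 0% = growth of vehicle-treated control cultures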; conditions: S. cerevisiae rad14 strain growth inhibition, active compounds read high
# How it was run: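 Inhibition of growth is reported for a repair-deficient yeast mutant following compound treatment, calculated relative to cultures that received vehicle.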
# [7] = NCI Yeast Anticancer Drug Screen. Data for the sgs1 mgt1 strain (AID 161);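 note: 0% = growth of cultures given vehicle only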; conditions: S. cerevisiae sgs1 mgt1 strain, active compounds read high
# How it was run: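 Yeast cells carrying a defined DNA-repair defect were exposed to test compounds. Growth inhibition was measured relative to vehicle-treated controls.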
# [8] = NCI Yeast Anticancer Drug Screen. Data for the CLN2oe strain (AID 163);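 note: 0% = growth of vehicle-only control cultures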; conditions: S. cerevisiae CLN2oe strain, active compounds read high
# How it was run: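 Compounds are applied to yeast harbouring a defined cell-cycle control change; reduced growth compared with vehicle-treated controls gives the value.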
# [9] = NCI Yeast Anticancer Drug Screen. Data for the bub3 strain (AID 167); conditions: S. cerevisiae bub3 mutant strain, active compounds read high
# How it was run: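 Mutant yeast screening strain plus compound; vehicle-treated cultures serve as the 0% inhibition reference.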
# [10] = NCI Yeast Anticancer Drug Screen. Data for the wt2 strain (AID 169); conditions: S. cerevisiae wt2 strain growth inhibition, active compounds read high
# How it was run: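 Against vehicle-treated controls, the growth of yeast exposed to each compound was compared, and the inhibition was recorded.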
# [11] = NCI Yeast Anticancer Drug Screen. Data for the mlh1 strain (AID 171);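 note: 0% = growth of vehicle-treated control cultures of the same strain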; conditions: S. cerevisiae mlh1 strain growth inhibition, active compounds read high
# How it was run: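 Measured: yeast growth. Reference: vehicle-treated controls. Organism: strain with a defined alteration affecting DNA damage repair or cell cycle control, treated with compound.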
# [12] = NCI Yeast Anticancer Drug Screen. Data for the sgs1 strain (AID 173);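 note: 0% = growth of vehicle-only control cultures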; conditions: S. cerevisiae sgs1 mutant, active compounds read high
# How it was run: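 Each compound was added to cultures of the altered yeast strain. Growth was recorded, and inhibition was derived by comparison with vehicle controls.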
# [13] = NCI Yeast Anticancer Drug Screen. Data for the mlh1 rad18 strain (AID 175); conditions: S. cerevisiae mlh1 rad18 strain growth inhibition, active compounds read high
# How it was run: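 Genetically defined yeast (DNA repair-deficient) exposed to compounds; growth inhibition determined relative to vehicle.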
# [14] = NCI Yeast Anticancer Drug Screen. Data for the rad18 strain (AID 177); conditions: S. cerevisiae rad18 mutant growth inhibition, active compounds read high
# How it was run: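 Vehicle-treated cultures served as the baseline for scoring compound-induced growth inhibition in DNA-repair-mutant yeast.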
# [15] = at 5.0 µM (retest, dose inferred, filed as 0.5)
# [16] = at 50.0 µM (retest, dose inferred, filed as 5.0)
compound,measurement,setting,value
COc1ccc(/C(C#N)=C/c2ccc(OC)c(OC)c2)cc1,growth inhibition,[1]; at 1.2 µM,10%
same,growth inhibition,[1]; at 3.7 µM,-6%
same,growth inhibition,[1]; at 11.0 µM,-1%
same,growth inhibition,[1]; at 33.0 µM,-13%
same,growth inhibition,[1]; at 100.0 µM,21%
same,growth inhibition,[2]; at 1.2 µM,-37%
same,growth inhibition,[2]; at 3.7 µM,-21%
same,growth inhibition,[2]; at 11.0 µM,-22%
same,growth inhibition,[2]; at 33.0 µM,-23%
same,growth inhibition,[2]; at 100.0 µM,0%
same,growth inhibition,[3]; at 1.2 µM,-17%
same,growth inhibition,[3]; at 3.7 µM,0%
same,growth inhibition,[3]; at 11.0 µM,8%
same,growth inhibition,[3]; at 33.0 µM,60%
same,growth inhibition,[3]; at 100.0 µM,54%
same,growth inhibition,[4]; at 1.2 µM,2%
same,growth inhibition,[4]; at 3.7 µM,-4%
same,growth inhibition,[4]; [15],46%
same,growth inhibition,[4]; at 11.0 µM,-12%
same,growth inhibition,[4]; at 33.0 µM,6%
same,growth inhibition,[4]; [16],83% (active)
same,growth inhibition,[4]; at 50.0 µM,15.1% and 51.5%
same,growth inhibition,[4]; at 100.0 µM,14%
same,growth inhibition,[5]; at 1.2 µM,-11%
same,growth inhibition,[5]; at 3.7 µM,-7%
same,growth inhibition,[5]; [15],56%
same,growth inhibition,[5]; at 11.0 µM,-21%
same,growth inhibition,[5]; at 33.0 µM,-10%
same,growth inhibition,[5]; [16],92% (active)
same,growth inhibition,[5]; at 50.0 µM,43.8% and 38%
same,growth inhibition,[5]; at 100.0 µM,18%
same,growth inhibition,[6]; at 1.2 µM,-17%
same,growth inhibition,[6]; at 3.7 µM,-29%
same,growth inhibition,[6]; at 11.0 µM,-27%
same,growth inhibition,[6]; at 33.0 µM,-13%
same,growth inhibition,[6]; at 100.0 µM,32%
same,growth inhibition,[7]; [15],-15%
same,growth inhibition,[7]; [16],57%
same,growth inhibition,[7]; at 50.0 µM,46.8%
same,growth inhibition,[8]; at 1.2 µM,13%
same,growth inhibition,[8]; at 3.7 µM,9%
same,growth inhibition,[8]; at 11.0 µM,-2%
same,growth inhibition,[8]; at 33.0 µM,0%
same,growth inhibition,[8]; at 100.0 µM,-5%
same,growth inhibition,[9]; at 1.2 µM,-5%
same,growth inhibition,[9]; at 3.7 µM,-3%
same,growth inhibition,[9]; [15],10%
same,growth inhibition,[9]; at 11.0 µM,2%
same,growth inhibition,[9]; at 33.0 µM,9%
same,growth inhibition,[9]; [16],75% (active)
same,growth inhibition,[9]; at 50.0 µM,50.2%
same,growth inhibition,[9]; at 100.0 µM,51%
same,growth inhibition,[10]; at 1.2 µM,-49%
same,growth inhibition,[10]; at 3.7 µM,-35%
same,growth inhibition,[10]; at 11.0 µM,-21%
same,growth inhibition,[10]; at 33.0 µM,-5%
same,growth inhibition,[10]; at 100.0 µM,21%
same,growth inhibition,[11]; at 1.2 µM,-8%
same,growth inhibition,[11]; at 3.7 µM,2%
same,growth inhibition,[11]; at 11.0 µM,10%
same,growth inhibition,[11]; at 33.0 µM,28%
same,growth inhibition,[11]; at 100.0 µM,40%
same,growth inhibition,[12]; at 1.2 µM,-8%
same,growth inhibition,[12]; at 3.7 µM,-13%
same,growth inhibition,[12]; at 11.0 µM,-20%
same,growth inhibition,[12]; at 33.0 µM,2%
same,growth inhibition,[12]; at 100.0 µM,16%
same,growth inhibition,[13]; [15],30%
same,growth inhibition,[13]; [16],81% (active)
same,growth inhibition,[13]; at 50.0 µM,26.1% and 58.4%
same,growth inhibition,[14]; at 1.2 µM,-13%
same,growth inhibition,[14]; at 3.7 µM,-17%
same,growth inhibition,[14]; at 11.0 µM,-13%
same,growth inhibition,[14]; at 33.0 µM,0%
same,growth inhibition,[14]; at 100.0 µM,13%
